Hits are enriched below; roughly 12% of the tested compounds scored in any of these assays.
HP1b binding inh: blocks HP1-beta chromodomain binding to methylated histone tails | 390,000 tested, 0.56% active | Potency, µM (top dose mostly 114 µM), for inactives: at the top dose activity change, negative = inhibition, actives largely listed as inhibitors | AlphaScreen HP1-beta / biotin-H3K9me3 peptide binding | P83916; further: nearly all actives have a fitted effect of over 70% in size
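HP1-beta protein (50 nM final) preincubated 30 min at room temperature with biotinylated H3(1-18)K9me3 peptide (50 nM) in PBS pH 7.4, 0.01% Tween-20, then compound added for 30 min. AlphaScreen streptavidin donor/nickel chelate acceptor beads (10 ug/mL final), 30 min dark, luminescence read.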
PLK1 PBD inh: inhibitors of human PLK1 polo-box domain binding; P53350; 360,000 tested, 2.8% active; Potency, µM, inactives show max response, negative = inhibition, hits mostly inhibitors; Plk1 PBD binding of FITC phosphopeptide, fluorescence polarization; AID 720504; further: series mostly up to about 57 µM; on the % scale 0 is the no-effect control and ±100 the full control effect; nearly all actives have a fitted effect of over 65% in size
Sfp PPTase inh: blocks B. subtilis Sfp PPTase activity | Q9F4F7 | AID 1490 | Biochemical Sfp PPTase activity, qHTS | Potency, µM, for inactives: largest response in the series, negative = inhibition, hits mostly inhibitors | 310,000 tested, 3.5% active;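 further: the enzyme is Sfp with the accession as filed and its product quenches rhodamine fluorescence; 0% = enzyme reaction without inhibitor and -100% = no enzyme wells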
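Fluorescence-quenching assay with 15 nM Sfp, 5 uM rhodamine-CoA and 12.5 uM BHQ-2-labelled ybbR peptide in pH 7.6 Hepes/MgCl2 buffer. Enzyme was pre-incubated with compound for 15 min at room temperature. Rate was taken from the 30-min fluorescence change (525/598 nm).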
JMJD2A Tudor: JMJD2A Tudor domain (human) inhibition; Potency, µM (highest dose often 114 µM), for inactives: at the highest dose activity change, negative = inhibition, most hits filed as inhibitors; O75164; AlphaScreen JMJD2A-Tudor / H3K4me3 peptide binding; 390,000 tested, 4.4% active; further: on the % scale 0 is the no-effect control and ±100 the full control effect; nearly all actives have a fitted effect of over 50% in size
BAZ2B block: blocks human BAZ2B; 360,000 tested, 4.4% active; Q9UIF8; Potency, µM (titrated, usually from 114 µM), inactives show at the highest dose activity change, negative = inhibition, usual class: inhibitors; AlphaScreen BAZ2B-H3K14Ac peptide displacement; further: on the % scale 0 is the no-effect control and ±100 the full control effect; nearly all actives have a fitted effect of over 60% in size
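Compounds, titrated to a top concentration of 110 uM, were incubated 30 min at room temperature with preformed BAZ2B/acetyl-K14 H3 peptide complex (50 nM each). Proximity signal was measured by AlphaScreen after 20 min with beads.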
G9a inh: G9a (human) methyltransferase inhibition. Potency, µM (doses to about 102 µM), for the others: at the highest dose activity, negative = inhibition, hits mostly inhibitors. G9a H3K9 monomethylation, AlphaScreen, 2 h. Q96KQ7. AID 504332. 350,000 tested, 8.8% active; further: on the % scale 0 is the no-effect control and ±100 the full control effect; nearly all actives have a fitted effect of over 75% in size
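G9a (20 nM) was preincubated 15 min with compound, then reacted 2 h at room temperature with 500 nM biotin-H3K9 peptide and 20 µM SAM. Monomethyl-H3K9 detected by AlphaScreen using anti-H3K9me1 antibody.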
The depositor's hits bear a star; ? = inconclusive; · = no result shown; [ ] = dose if it differs, or a comment. The call rests on the fitted dose curve; in most records, active means well fitted curve in the direction sought with a large enough effect; inconclusive means small, poorly fitted or top-dose-only effect, or another doubt; inactive means no such curve, though single readings can be large; an effect the other way counts as inactive or inconclusive. Potency means the concentration at half of the fitted maximal effect.

SMILES | HP1b binding inh | PLK1 PBD inh | Sfp PPTase inh | JMJD2A Tudor | BAZ2B block | G9a inh
CN1/C(=C\C=N\O)C(C)(C)c2ccccc21 | 29.1% | -7.7% | 12.0% | -6.2% | -15.2% | -1.1%
CCOC(=O)/C(C#N)=C1\CC2CCC1(C)C2(C)C (stereo not given) | ? | 5.97µM* | 39.8µM* | -5.1% | 0.4% | 3.16µM*
CSCC[C@H](NC(=O)[C@H](CC(C)C)NC(=O)CNC(=O)[C@H](Cc1ccc(O)cc1)NC(=O)[C@H](Cc1ccccc1)NC(=O)[C@H](CCC(N)=O)NC(=O)[C@H](CCC(N)=O)NC(=O)[C@@H]1CCCN1C(=O)[C@H](CCCCN)NC(=O)[C@@H]1CCCN1C(=O)[C@@H](N)CCCN=C(N)N)C(N)=O | · | · | -1.5% | · | · | ·
CCCc1cc(=O)[nH]c2nnc(SCC(=O)Nc3nnc(CC)s3)n12 | 7.5% | -9.0% | · | 25.1µM* | 6.2% | -8.2%[12.7 µM]
COC(=O)c1c(NC(=O)C(C)(C)C)sc2c1CCN(Cc1ccccc1)C2 | 16.8% | -2.5% | -1.4% | -25.9% | -11.5% | ·
O=C(COc1ccccc1)NCC(c1ccco1)N1CCN(c2ccccc2)CC1 (stereo not given) | -9.1% | -14.3% | · | ? | -37.2% | 44.7µM*
COc1ccc(NC(=S)NC(=O)c2ccc3c(c2)OCCO3)cc1 | ? | -17.8% | · | ? | · | ·
COc1ccc(C2CC(=O)C3=C(C2)NC(C)=C(C#N)C3c2ccc(N(C)C)cc2)cc1 (stereo not given) | ? | -2.9% | 1.9% | ? | ? | 12.6µM*
Cc1ccc(NC(=O)COC(=O)COc2ccc(Cl)cc2C)c([N+](=O)[O-])c1 | -25.1% | -0.4% | -0.3% | ? | ? | 28.2µM*
O=C(c1nc(-c2ccccc2)n(-c2ccccc2)n1)N1CCN(S(=O)(=O)c2ccccc2)CC1 | -14.6% | ? | -6.4% | 70.8µM* | ? | ?
C=CC[n+]1c(-c2ccc(OCC)cc2)csc1NNC(=O)Nc1ccccc1 | 14.1µM* | -8.7% | -16.9% | 22.4µM* | 10µM* | ?
Cn1c(NCCO)nc2c1c(=O)n(Cc1ccccc1Cl)c(=O)n2C | 24.9% | · | · | -20.6% | -12.4% | 3.1%[59 µM]
CN(C(=O)/C=C/c1ccc([N+](=O)[O-])s1)c1ccccc1 | -14.3% | ? | -3.9% | ? | 39.8µM* | 44.7µM*
Cc1ccc(NC(=S)N/N=C/c2c(C)[nH]c3ccccc23)cc1 | ? | 0.1% | 18.9% | 44.7µM* | 44.7µM* | 50.1µM*
CCc1ccccc1NC(=O)N1CCN(c2nnc(C)c3c(C)n(-c4ccccc4)nc23)CC1 | 0.9% | · | · | -9.3% | -8.0% | 12.1%[59 µM]
COC(=O)CSc1[nH]c(=O)cc(C)c1C#N | 10.0% | -9.1% | 10.3% | -20.3% | 0.3% | 1.5%
COc1cc(NC(=O)NCCN2CCN(c3ccc(Cl)cc3)CC2)ccc1C | -18.6% | -3.2% | 9.5% | -33.0% | ? | ?
CCOC(=O)C1C(=O)CC(C)(O)C(C(=O)OCC)C1c1ccc(N(CC)CC)cc1 (stereo not given) | 5.4% | -6.7% | 14.7% | -23.2% | -19.0% | 14.1µM*
O=C(NC1CCCc2ccccc21)c1ccccc1OC(F)F (stereo not given) | 36.4% | 7.7% | 12.3% | 20.5% | 10.4% | 6.8%[59 µM]
Cn1c(=O)c2cn(Cc3ccc(Cl)cc3)cc2n(C)c1=O | 16.3% | -2.1% | 12.1% | -12.6% | -34.8% | 15.8µM*
C/C(CCC(=O)OC[C@@H]1O[C@H](C#Cc2ccccc2)C=C[C@@H]1Oc1ccc(C)cc1)=N/OC[C@@H](O)COCc1ccco1 | · | · | 16.4% | · | · | ·
CC(C)C[C@@H](CNCC(=O)[C@H](C)NC(=O)c1[nH]cnc1C(=O)N[C@@H](C)CN)NC(=O)c1nc[nH]c1C(=O)N[C@@H](C)C(=O)O | 66.3% | -8.9% | · | 50.1µM* | · | ·
O=C(Cn1ncc(Cl)c(Cl)c1=O)N1CCN(Cc2ccccc2)CC1 | 34.7% | -19.6% | -15.3% | -3.8% | -13.7% | 56.2µM*
CC(=O)Nc1ccc(-c2ccnc3c2CC(C)(C(=O)NCc2ccc(F)c(F)c2)O3)cc1 (stereo not given) | · | 6.2% | · | · | · | ·
CCC1(c2ccccc2)NC(=O)N(CC(=O)N(C)Cc2ccccc2)C1=O (stereo not given) | -20.6% | -4.2% | 3.8% | -18.1% | 0.6% | 36.1%
SMILES | HP1b binding inh | PLK1 PBD inh | Sfp PPTase inh | JMJD2A Tudor | BAZ2B block | G9a inh
CC(=O)Nc1ccc2c(c1)ncn2C | 59.9% | -4.0% | 10.4% | -14.5%[57.1 µM] | -1.3% | -0.1%[59 µM]
C[C@H]1CN([C@@H](C)CO)S(=O)(=O)c2ccc(Br)cc2O[C@H]1CN(C)S(=O)(=O)c1ccccc1 | · | 6.4% | · | · | · | ·
COc1ccccc1-c1cc(NC(C)=O)c2ncc(-c3cccc(C(C)=O)c3)n2c1 | · | -2.8% | · | · | · | ·
O=C(c1ccc(CSc2nc3ccncc3n2Cc2cccc(F)c2)cc1)N1CCCCC1 | 46.2% | · | · | -11.4% | 2.4% | -3.5%[59 µM]
CCC(C)Oc1cc(-c2ccnc(Nc3cccc(Cl)c3)n2)ccn1 (stereo not given) | 58.7% | 23.8µM* | -7.8% | ? | 51.9% | 3.8%[12.7 µM]
COc1ccccc1-n1c(SCC(=O)c2ccc(O)cc2O)nc2cc([N+](=O)[O-])ccc21 | -17.1% | -15.2% | 0.5% | 25.1µM* | ? | ?
CCCN1C(=O)c2ccccc2NC1c1ccc(Cl)c(Cl)c1 (stereo not given) | 37.1% | 21.2µM* | 1.1% | -16.8% | 0.7% | -1.7%[2.33 µM]
COc1ccc2c(c1)C(=O)[C@@H](OC(=O)N[C@H]1CCCc3ccccc31)[C@H](c1ccc(OC)c(Br)c1)O2 | · | · | 15.9% | · | · | ·
CCOc1cc2[nH]c(=S)n(Cc3ccc(C(=O)O)cc3)c(=O)c2cc1OCC | -1.4% | -7.5% | -23.1% | ? | -11.2% | 17.8µM*
CCC(C)n1ncn(-c2ccc(N3CCN(c4ccc(OCC5COC(Cn6cncn6)(c6ccc(Cl)cc6Cl)O5)cc4)CC3)cc2)c1=O (stereo not given) | -2.5% | -10.1% | 3.1% | ? | ? | ?
C=CCOc1ccccc1CN1CCC(n2nccc2NC(=O)c2ccccc2)CC1 | 39.4% | -9.5% | 11.2% | -13.5% | -8.6% | -7.2%
Cc1cc(/C=C\c2ccc3cc(N(C)C)ccc3[n+]2C)c(C)n1-c1ccccc1 | ? | ? | ? | 50.1µM* | 12.6µM* | 12.6µM*
Nc1nc(SCC(=O)Nc2cccc(F)c2)n[nH]1 | 21.7% | -5.1% | · | -9.7% | · | ·
CCOc1ccc(-c2ccc(SCc3ccccn3)nn2)cc1 | 27.0% | 4.5% | 14.1% | -8.8% | -2.4% | 2.5%
Cc1ccc(NC(=S)N2CCC(NC(=O)c3ccc(C)cc3)CC2)cc1 | -4.8% | -1.3% | 9.0% | -18.2% | -1.0% | 79.4µM*
COC(=O)c1[nH]c2cc(OC)ccc2c1NC(=O)c1c(F)cccc1F | 27.8% | -4.9% | -6.8% | -16.9% | -0.7% | -50.0%
O=C1OC(/C(=C\Nc2cc(Cl)ccc2O)[N+](=O)[O-])c2ccccc21 (stereo not given) | ? | -18.8% | 3.1% | ? | 44.7µM* | 10µM*
Brc1ccc([C@H]2CN3CCSC3=N2)cc1 | ? | 2.2% | · | 6.31µM* | · | ?
Cc1cc(Br)ccc1OCCCCNC(C)(C)C | 10.6% | 26.7µM* | -24.4% | 28.2µM* | 50.1µM* | ·
CS(C)(=O)=O | · | · | 6.7% | · | · | -40.0%[2.33 µM]
Cc1ccc(NC(=O)C(C)OC(=O)/C=C/c2ccccc2)cc1 (stereo not given) | 20.1% | -3.5% | 7.4% | -22.8% | -13.9% | 23.6%
